GPR151 activ: activates the human receptor GPR151; Q8TDV0; PathHunter beta-arrestin GPR151 cells, luminescence; activation, % at 11.2 µM; actives 1% (n = 650,000); in the data active = activation above about 4.9%;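 also: 0% = median of compound wells and 100% = cells with positive control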
Target sequence (Q8TDV0 whole entry, looked up): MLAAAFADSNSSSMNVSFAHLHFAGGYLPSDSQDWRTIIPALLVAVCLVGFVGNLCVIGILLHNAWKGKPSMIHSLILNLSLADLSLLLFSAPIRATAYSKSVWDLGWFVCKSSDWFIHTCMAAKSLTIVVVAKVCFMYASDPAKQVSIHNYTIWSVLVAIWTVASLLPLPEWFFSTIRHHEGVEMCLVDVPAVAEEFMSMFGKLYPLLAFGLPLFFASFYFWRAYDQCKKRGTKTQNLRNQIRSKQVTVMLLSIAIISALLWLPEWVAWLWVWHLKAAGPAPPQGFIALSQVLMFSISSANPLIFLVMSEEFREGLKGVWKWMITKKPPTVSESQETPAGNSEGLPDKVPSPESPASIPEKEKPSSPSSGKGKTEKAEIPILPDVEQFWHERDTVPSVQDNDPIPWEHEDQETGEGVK
TEAD-YAP block: TEAD-YAP interaction inhibition | HEK-TIYL cells, TEAD-Gal4/YAP UAS-luciferase luminescence | inhibition, % at 9.12 µM | actives 1.4% (n = 640,000) | AID 1259422; in the data active = inhibition above about 32%;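 also: 0% = median of test compound wells and 100% = reference inhibitor wells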
MITF inh: inhibitors of human MITF; actives 0.91% (n = 650,000); AlphaScreen MITF homodimerization, bead proximity signal; inhibition, % at 2.6 µM; in the data active = inhibition above about 50%;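 also: 0% = vehicle wells with protein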
FBW7 activator: human FBW7 E3 ligase activation, primary screen. AlphaScreen FBW7–phospho-cyclin E peptide binding, activator screen. normalized activity (activation), % at 26.1 µM. actives 0.13% (n = 650,000). AID 1259310; in the data active = normalized activity above about 1.9%;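 also: purified mutant Fbw7 with reduced substrate affinity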
* marks the source's active call; other numbers are inactive results. Only some compounds are listed: those with a hit (about 3.5% of all), similar ones and a draw of the others.

SMILES | GPR151 activ | TEAD-YAP block | MITF inh | FBW7 activator
Cc1nc2ccccc2n1CC1CCN(CC(=O)Nc2ccc(F)cc2F)CC1 | -1.1 | 54.5* | -6.9 | 0.0
CCN1/C(=C/c2ccc3ccccc3[n+]2CC)Sc2c1ccc1ccccc21 | 1.4 | 87.0* | 42.6 | -0.3
Cc1ccc(C(=O)N/N=C/c2c(O)ccc3ccccc23)cn1 | -0.7 | 80.2* | 55.2* | -0.1
COc1cccc(CN2CCN(Cc3ccccc3Br)CC2)c1OC | -1.6 | -21.1 | 35.5 | -0.2
CC(c1ccccc1)N1CC(O)=C(c2nc3ccccc3[nH]2)C1=N (stereo not given) | 1.0 | 54.8* | -0.9 | 0.0
Cc1cccc(C(=O)Nc2cc(C)nn2-c2nc(C)cc(=O)[nH]2)c1 | 0.1 | 0.5 | 6.0 | -0.1
Cn1nnc2cc(NC(=O)Nc3ccccc3F)ccc21 | -2.9 | 11.5 | 2.1 | 0.2
COc1ccc(Cl)cc1C(=O)Nc1nc2ccccc2n1C | 0.2 | 1.6 | -12.2 | -0.4
COc1ccc(S(=O)(=O)NCc2ccncc2)cc1 | 0.6 | 43.3* | 10.4 | -0.2
O=C(Nc1ccc2c(c1)CN(C(=O)C#Cc1ccccc1)CC2)C1CCCO1 (stereo not given) | 0.2 | 60.6* | 4.9 | -0.1
CN1CCN(c2ccnc3c(-c4ccc(Cl)cc4)cnn23)CC1 | -0.2 | -53.6 | -9.4 | 0.2
Cc1nnc(C)c2c(C)n(C(C)c3ccccc3)c(C)c12 (stereo not given) | -0.6 | -27.3 | -4.8 | -0.1
N#CC(C1=NS(=O)(=O)c2ccccc21)c1nc(C23CC4CC(CC(C4)C2)C3)cs1 (stereo not given) | 1.4 | 62.5* | -3.3 | -0.1
Cc1cc[n+]2cc(C)n(Cc3cccc(F)c3)c2c1 | -0.3 | 40.8* | 9.4 | 1.0
COc1ccccc1NC(=O)Cc1noc(CSc2nnc(-c3ccccc3)o2)n1 | 0.4 | -11.3 | 9.3 | 4.5*
Cc1ccccc1CN1CCN(C(=O)C(c2ccccc2)c2ccccc2)CC1 | -0.6 | 1.5 | 37.9 | 0.0
CCOc1cccc(CN2CCc3nnc(C(C)NC(=O)C4CCOCC4)n3CC2)c1O (stereo not given) | -0.9 | -4.2 | -13.3 | 0.0
CC(C)NC(=O)CSc1nc(Cc2ccccc2)nc2ccccc12 | -1.2 | -11.5 | -18.4 | 0.0
Cc1ccc2nc(C)c(C(=O)N3CCCC3)n2c1 | -0.8 | 5.0 | -2.2 | 0.2
COc1ccc(CC(=O)Nc2cccc(-c3nc4ncccc4o3)c2)cc1OC | 1.0 | 70.7* | 1.4 | -0.1
CCc1ccccc1N1C(=O)CC(SCC(=O)Nc2ccc(Br)cc2)C1=O (stereo not given) | 1.4 | 10.1 | 7.0 | 0.2
O=C(/C=C/Nc1ccc(F)cc1F)c1cccs1 | 0.5 | 73.4* | 30.1 | 0.5
O=C(N/N=C/c1ccc(O)c(O)c1O)c1ccc(Cl)cc1Cl | -0.5 | 5.0 | 36.9 | -0.4
O=C(O)CCC(C(=O)O)N1C(=O)/C(=C/C=C/c2ccco2)SC1=S (stereo not given) | 3.3 | 3.4 | 8.3 | -1.9
CCCOc1ccc(/C=N/NC(=O)c2n[nH]c(=O)c3ccccc23)cc1OC | -1.8 | -6.2 | 2.4 | 0.1
SMILES | GPR151 activ | TEAD-YAP block | MITF inh | FBW7 activator
CC(=O)N1CCN(Cc2ccccc2[N+](=O)[O-])CC1 | 0.1 | 1.4 | -14.3 | 0.0
CCOC(=O)C1=C(C)N=c2s/c(=C\c3ccc(OC(C)=O)cc3)c(=O)n2C1c1cccs1 (stereo not given) | -1.8 | -11.6 | 8.4 | 0.0
CC(C)(C)SCCNC(=O)CN(c1cccc2ccccc12)S(C)(=O)=O | 1.4 | 4.3 | 6.0 | 0.1
C1=NC2(CCCC2)Cc2c1ccc1ccccc21 | -1.9 | 32.2* | -8.4 | -0.4
O=C(NC1CCCCCC1)c1ccc2c(c1)OCO2 | -6.8 | 43.9* | 2.6 | -0.1
CCN1/C(=C/c2ccc3cc(NC(C)=O)ccc3[n+]2CC)Sc2ccccc21 | 0.0 | 52.4* | 5.7 | -0.7
COc1ccccc1/C=C/C=N\NC(=O)CCn1cnc2ccccc21 | -0.1 | 53.5* | -13.1 | 0.0
CC(=O)Nc1ccc(Nc2nc(-c3c(C)nc4ncccn34)cs2)cc1 | -0.2 | -11.8 | 3.5 | 0.0
CCc1ccccc1NC(=O)C(CC)N1C(=O)C2(OCCCO2)c2ccccc21 (stereo not given) | -0.4 | 1.5 | 11.8 | 0.0
COc1ccc(NCC(O)Cn2c3ccccc3c3ccccc32)cc1 (stereo not given) | -0.6 | 51.4* | 12.9 | -0.1
CC(=O)C1=C(c2ccc([N+](=O)[O-])cc2)N(C(C)=O)n2cnnc2S1 | 0.8 | 32.1* | -6.3 | -0.1
CC(=O)Nc1ccc(-n2c(C)cc(C=C3C(=O)c4ccccc4C3=O)c2C)cc1 | -1.6 | 82.9* | 5.9 | 0.3
Cc1ccc(C(=O)Nc2sccc2C#N)cc1C | -9.7 | -15.2 | -7.7 | 0.4
O=C1CCCC2=C1C(c1cccc(Cl)c1)Nc1ccc(C(=O)c3ccccc3)cc1N2 (stereo not given) | 0.1 | 70.1* | 4.1 | 0.1
CN(C)c1ccc(NC2=C([N+](=O)[O-])C(=O)c3ccccc32)cc1 | -2.3 | 2.0 | 85.8* | -0.6
CC(C)(C)OC(=O)N/N=C\c1cccs1 | -0.9 | -27.1 | 3.6 | 5.6*
CCC1CCC2(CC1)NC(=O)N(CC(=O)Nc1sc3c(c1C(N)=O)CCC3)C2=O (stereo not given) | -0.6 | 8.6 | 9.0 | 0.1
O=C(NCc1nc(NCCCc2ccccc2)c2ccccc2n1)c1ccsc1 | -0.2 | 34.0* | -8.9 | 0.3
CCC(CC)NC(=O)c1cccc(I)c1 | 1.1 | 33.6* | -6.8 | -0.1
Cc1cnc(Nc2ccc(N3CCOCC3)cc2)nc1Nc1ccc(N2CCOCC2)cc1 | 4.8 | 42.5* | 9.0 | -0.3
COc1ccccc1C(NC(C)=O)c1cc([N+](=O)[O-])c2cccnc2c1O (stereo not given) | 0.1 | -7.7 | 84.6* | -0.9
CCN1CCN(C(=O)CN(C)S(=O)(=O)c2ccc(Br)cc2)CC1 | -2.5 | 12.5 | 1.1 | 0.0
Cc1ccc(-n2c(-c3ccc(Cl)cc3)c[n+]3c2CCC3)cc1 | 2.3 | 63.9* | -5.5 | 0.0
CCOc1cccc(/C=C2/SC(=Nc3ccccc3Cl)NC2=O)c1O | -1.3 | -32.0 | 13.3 | 0.2
Cc1ccc(N2C(=O)C3C4CC(=O)C(c5ccccc54)C3C2=O)cc1 (stereo not given) | 0.8 | 5.1 | -3.4 | -0.2
SMILES | GPR151 activ | TEAD-YAP block | MITF inh | FBW7 activator
O=C(NC1CCCC1)C(c1ccco1)N(Cc1cccs1)C(=O)c1ccco1 (stereo not given) | 1.3 | -5.4 | 8.4 | 0.1
COc1cccc2sc(=NC(=O)c3cccc4ccccc34)n(C)c12 | -0.8 | 1.7 | 6.7 | 0.9
Cc1ccc2nc(Nc3nc(C)c(C)c(=O)[nH]3)nc(C)c2c1 | 0.1 | -31.9 | 3.8 | -0.1
COc1ccc(/C=C/C(=O)NCCSc2ccccc2)cc1 | -0.4 | -7.6 | 0.6 | 0.0
CC(=O)c1ccc(NC(=O)c2cnn3ccccc23)cc1 | -5.4 | 91.5* | 3.2 | -0.1
COc1ccc(-c2nnc(SCC(=O)NCc3ccccc3)nc2-c2ccc(OC)c(OC)c2)cc1OC | -0.2 | 47.3* | -12.2 | -0.1
Fc1cc(-c2nc(Nc3cccc(CN4CCCC4)c3)ncc2F)cc(N2CCOCC2)c1 | -1.1 | 93.3* | 11.0 | 0.4
COc1ccc(C(=O)NCc2ccccc2)cc1I | -0.5 | -5.8 | -3.0 | 0.1
Oc1ccc(Br)cc1CNc1nc2ccccc2[nH]1 | 0.3 | -10.4 | 74.1* | 0.0
